Measured values: the supplement of paper PMC6411743
± gives the standard deviation of the averaged measurements. The full data set covers some 6,200 targets. This sample favours those with the largest changes.

Legend:
Assay in all cases: NP40-soluble protein abundance relative to vehicle (solubility fold change) (ratio); higher = more soluble protein in presence of AMP-PNP
[1] = biological target: T1, GALNS (UniProt P34059)
T1 sequence (whole entry): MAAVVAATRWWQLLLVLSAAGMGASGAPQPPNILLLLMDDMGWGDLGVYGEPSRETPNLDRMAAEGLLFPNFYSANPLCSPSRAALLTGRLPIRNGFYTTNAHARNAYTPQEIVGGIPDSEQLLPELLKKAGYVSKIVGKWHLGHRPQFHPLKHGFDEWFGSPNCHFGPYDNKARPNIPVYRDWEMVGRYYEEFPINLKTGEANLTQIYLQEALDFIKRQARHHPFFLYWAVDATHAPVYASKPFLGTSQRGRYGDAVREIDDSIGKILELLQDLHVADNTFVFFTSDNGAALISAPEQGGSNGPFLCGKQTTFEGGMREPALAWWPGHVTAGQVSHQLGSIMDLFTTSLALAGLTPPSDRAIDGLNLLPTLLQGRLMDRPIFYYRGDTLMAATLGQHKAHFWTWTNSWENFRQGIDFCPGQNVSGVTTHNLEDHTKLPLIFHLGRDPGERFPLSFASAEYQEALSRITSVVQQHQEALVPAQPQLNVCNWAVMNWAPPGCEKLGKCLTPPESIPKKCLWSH
How it was run: (§1)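 Each value is a fold change relative to the detergent-processed vehicle, calculated per replicate from vsn-normalised intensities. Jurkat crude lysate received eight concentrations (0.1 to 10 mM) for 10 min at room temperature and 3 min at 37 °C, then was solubilised in 0.8% NP40 with benzonase (60 min, 4 °C). The ultracentrifuged supernatant was TMT-labelled and run by LC-MS/MS in three independent experiments.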

[2] = biological target: T2, MFN2 (UniProt O95140)
T2 sequence (whole entry): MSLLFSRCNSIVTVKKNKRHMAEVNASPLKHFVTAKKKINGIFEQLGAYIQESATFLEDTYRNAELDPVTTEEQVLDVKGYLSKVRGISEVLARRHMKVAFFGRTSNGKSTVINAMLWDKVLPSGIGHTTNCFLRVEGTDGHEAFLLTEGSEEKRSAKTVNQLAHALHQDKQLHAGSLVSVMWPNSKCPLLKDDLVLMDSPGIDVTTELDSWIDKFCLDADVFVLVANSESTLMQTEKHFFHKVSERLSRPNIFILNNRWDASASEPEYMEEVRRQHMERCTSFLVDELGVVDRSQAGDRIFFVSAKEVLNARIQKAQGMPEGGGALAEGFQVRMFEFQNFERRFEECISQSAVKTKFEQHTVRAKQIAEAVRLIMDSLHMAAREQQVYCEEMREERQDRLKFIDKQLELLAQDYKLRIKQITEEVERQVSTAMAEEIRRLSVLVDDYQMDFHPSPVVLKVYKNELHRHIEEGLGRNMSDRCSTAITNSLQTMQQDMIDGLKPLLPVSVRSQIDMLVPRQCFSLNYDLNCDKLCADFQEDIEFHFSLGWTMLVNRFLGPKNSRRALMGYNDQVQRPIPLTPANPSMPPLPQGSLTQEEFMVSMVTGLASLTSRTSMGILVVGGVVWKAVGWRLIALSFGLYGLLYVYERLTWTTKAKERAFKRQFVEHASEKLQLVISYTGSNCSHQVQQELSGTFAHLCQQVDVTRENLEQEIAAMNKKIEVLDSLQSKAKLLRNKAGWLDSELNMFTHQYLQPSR
How it was run: as §1

[3] = biological target: T3, PPM1F (UniProt P49593)
T3 sequence (whole entry): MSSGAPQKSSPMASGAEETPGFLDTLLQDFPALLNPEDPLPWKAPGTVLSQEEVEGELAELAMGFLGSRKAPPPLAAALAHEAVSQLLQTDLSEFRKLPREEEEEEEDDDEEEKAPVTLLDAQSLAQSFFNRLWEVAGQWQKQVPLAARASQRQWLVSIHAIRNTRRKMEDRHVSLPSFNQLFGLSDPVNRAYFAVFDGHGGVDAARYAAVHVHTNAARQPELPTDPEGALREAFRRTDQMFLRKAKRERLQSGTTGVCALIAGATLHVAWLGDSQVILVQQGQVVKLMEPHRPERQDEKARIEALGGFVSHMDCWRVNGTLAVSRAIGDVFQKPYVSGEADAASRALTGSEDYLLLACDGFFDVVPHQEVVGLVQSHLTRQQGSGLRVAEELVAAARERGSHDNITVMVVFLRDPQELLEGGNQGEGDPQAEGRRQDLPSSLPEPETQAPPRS
How it was run: as §1

Nc1ncnc2c1ncn2[C@@H]1O[C@H](COP(=O)(O)OP(=O)(O)NP(=O)(O)O)[C@@H](O)[C@H]1O [adenylyl imidodiphosphate]
NP40-soluble protein abundance ([1]; concentration: 1mM): 0.986 ± 0.018
NP40-soluble protein abundance ([1]; concentration: 2mM): 0.972 ± 0.011
NP40-soluble protein abundance ([1]; concentration: 4mM): 0.957 ± 0.04
NP40-soluble protein abundance ([1]; concentration: 6mM): 0.963 ± 0.019
NP40-soluble protein abundance ([1]; concentration: 8mM): 0.933 ± 0.034
NP40-soluble protein abundance ([1]; concentration: 10mM): 0.975 ± 0.027
NP40-soluble protein abundance ([2]; concentration: 1mM): 1.01 ± 0.064
NP40-soluble protein abundance ([2]; concentration: 2mM): 0.956 ± 0.032
NP40-soluble protein abundance ([2]; concentration: 4mM): 1.01 ± 0.074
NP40-soluble protein abundance ([2]; concentration: 6mM): 0.965 ± 0.037
NP40-soluble protein abundance ([2]; concentration: 8mM): 0.986 ± 0.049
NP40-soluble protein abundance ([2]; concentration: 10mM): 0.989 ± 0.024
NP40-soluble protein abundance ([3]; concentration: 1mM): 1.028 ± 0.0057
NP40-soluble protein abundance ([3]; concentration: 2mM): 1.019 ± 0.0062
NP40-soluble protein abundance ([3]; concentration: 4mM): 1.03 ± 0.011
NP40-soluble protein abundance ([3]; concentration: 6mM): 1.014 ± 0.0081
NP40-soluble protein abundance ([3]; concentration: 8mM): 1.02 ± 0.013
NP40-soluble protein abundance ([3]; concentration: 10mM): 1.04 ± 0.018
